About 83,000 compounds went through this panel and 20% of them were active in at least one assay; those are over-represented in the sample as a whole.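 Single-concentration screen, 48 h exposure, 96-well plates. Endpoint: percent growth. Below 10 = active.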 A number with no mark means an inactive call. Activity calls are given as the source filed them.

The test deals with SNB-75 CNS. In words: NCI-60 one-dose screen, 48 h (100 = growth as untreated, 0 = no growth, -100 = all killed). The following applies: 10 µM unless noted. The protocol: Growth inhibition of the SNB-75 human tumor cell line is measured as a screen for anti-cancer activity. Cells are grown in 96 well plates and exposed to the test compound for 48 hours. Compounds are tested at a single concentration, which is 10^-5 M for most compounds. The reported endpoint is percent growth (GI% or GIPRCNT), where numbers from 0 - 100% represent growth inhibition, and numbers from -100% - 0 represent cell death. For example, a value of 40 represents 60% growth inhibition. A value of 0 means no net growth occurred over the course of the experiment. A value of -40 indicates 40% of cells at the beginning of the experiment died by the end of the experiment. A value of -100 means all cells are dead at the end of the experiment.
NCI-60 Human Tumor Cell Lines Screen was performed using the standard one-dose NCI protocol, which is described in more detail at https://dtp.cancer.gov/discovery_development/nci-60/default.htm.
Compounds with GIPRCNT values below 10 were considered active. Activity score was based on GIPRCNT using the following formula: […]
Score is 0 for GIPRCNT values of 100 or above, 50 for GIPRCNT values of 0, and 100 for GIPRCNT values of -100.
With `COc1cc(/C=C/C(=O)N2CCN(C(=O)c3cc(OC)c(OC)c(OC)c3)CC2)ccc1OCCCN1C(=O)c2cccc3cccc(c23)C1=O`, the growth is 93.1%. In the case of `COC(=O)/C=C1\S/C(=N\NS(=O)(=O)c2ccc(C)cc2)N(c2ccccc2)C1=O`, the growth was 83.8%. Under `CCc1ccccc1-n1c(N)c(C#N)c(-c2ccc(N(C)C)cc2)c(C#N)c1=O` stands 88.3%; under `O=C(CSc1nccc(Nc2ccc(S(=O)(=O)Nc3nccs3)cc2)n1)c1ccc(F)cc1`, 94%. Under `C[C@]12CC[C@@H]3c4cc(OC(F)F)c(O)cc4CC[C@H]3[C@@H]1CC[C@@H]2OS(N)(=O)=O` stands -8.09% (active); under `O=C1/C(=C/c2ccc(F)cc2)C=C(c2ccccc2)N1CCc1ccccc1`, -10.5% (active).

For `O=[N+]([O-])c1ccc(-c2cc(-c3ccc(Nc4nc(Nc5ccc(Cl)cc5)nc(Nc5ccc(Cl)cc5)n4)cc3)no2)cc1`, the growth is 16.9%.

Take `COc1ccc(/C=C/c2c(C(=O)/C=C/c3cccs3)c(C)nc3ccccc23)cc1`: the growth is 72%. Under `Cc1ccc2nc(NC(=O)CSc3nc(Nc4ccc([N+](=O)[O-])cc4)c(C#N)c(-c4ccccc4)n3)sc2c1` stands 85.6%; under `COC(=O)[C@]12CC[C@@H](C)[C@H](C)[C@@H]1C1=CC[C@@H]3[C@@]4(C)C(C=O)=C[C@@](C)(COS(C)(=O)=O)C4[C@H](O)C[C@@]3(C)[C@]1(C)CC2` (stereo not given in full), -92.1% (active).

Turning to `C[n+]1cc2cc(C(N)=O)[nH]c3c(=N)c(Cl)c(N)c1c23`, the growth is 86.3%. As for `c1csc(-c2c3ccc(=[N+]4CCCCC4)cc-3oc3cc(N4CCCCC4)ccc23)c1`, the growth is -47.4% (active). Turning to `CNC(=O)NCC1OC(n2cnc3c(NC(=O)Nc4ccccc4)ncnc32)C(O[Si](C)(C)C(C)(C)C)C1CC(=O)N(C)OC` (stereo not given), the growth is -7.28% (active). For the compound `Cc1cc(O)c(C2=NN(c3ccc(S(N)(=O)=O)cc3)C(c3ccccc3Cl)C2)cc1Cl` (stereo not given), the growth is 41.7%.

With `N[C@@H](CCCCNCC(=O)O)C(=O)O`, the growth is 84.1%. On to `Cc1ccc(C(=O)COc2cccc(/C=C3\Oc4ccccc4C3=O)c2)cc1`, for which the growth is 104%. In the case of `CCCc1cc2c(=O)c(C(=O)OC)c[nH]c2cc1N(CC)CC`, the growth is 104%.

Consider `CCc1ccccc1-n1c(-c2ccc(Cl)cc2)cc(-c2ccc(Cl)cc2)c(C#N)c1=O`, for which the growth is 98.6%.

As to `O=c1[nH][n+](-c2ccc(Cl)cc2)no1`, the growth was 74.4%.

For `N/C(=N\c1nc2ccccc2s1)NC(=O)Nc1cccc(Cl)c1`, the growth was 13.7%. Under `COc1ccc(OC)c2c1[nH]c(=O)c1c3ncccc3cn21` stands 59.7%; under `COC(=O)c1c2c(c(C)[n+]([O-])c1C)C(=O)C(NCc1ccc(F)c(Cl)c1)=CC2=O`, 109%. For the compound `Fc1cnc(NC2CC2)nc1-c1cnc2ccc(N3CCOCC3)cn12`, the growth was -42.9% (active). Under `O=C(N/N=C/C=C/c1ccc([N+](=O)[O-])o1)c1cc2ccccc2cc1O` stands 43.4%; under `NC(=N\N=C/c1ccccc1[N+](=O)[O-])/C(N)=N\N=C/c1ccccc1[N+](=O)[O-]`, 97.9%. `NC(=O)c1ccc[n+](Cc2ccc(Cl)cc2Cl)c1`: the growth is 102%. In the case of `Cn1ccc2c(c1=O)C(=O)c1nccc3c1c-2nc1ccccc13`, the growth was 60.2%. On to `O=C(/C=C/c1c(Cl)nc2sccn12)c1ccc(F)c(F)c1`, for which the growth was 60.4%. `c1coc(-c2c3ccc(=[N+]4CCCCC4)cc-3oc3cc(N4CCCCC4)ccc23)c1`: the growth was -67.8% (active). Under `COc1cc(N2C(=O)c3nccnc3C2=O)cc(OC)c1OC` stands 103%; under `Nc1cc2c3c(cccc3c1)C(=O)N(CCN1CCCC1)C2=O`, 48%. Under `O=C1CCC2=C3C4CCCCC4C(=O)C4CCCC(OC2C1)C34` (stereo not given) stands 43.1%; under `C#CCOc1nc(C)cc(C)c1C#N`, 79.6%. Under `O=c1ccn2nc3ccccc3c2[nH]1` stands 85.2%; under `COc1ccc(-c2ccc3c(c2)sc2nc(-c4ccc(F)cc4)cn23)cc1`, 98.9%. On to `COc1ccc(-c2nc3c(c(=O)n2C(C)=O)C(c2ccc(Cl)cc2)c2sc4c(Cl)cccc4c2O3)cc1` (stereo not given), for which the growth was -12.7% (active). Turning to `Cn1c2c(c3ccc(Cl)c(Cl)c31)C(C#N)C1(CCNCC1)NC2=O` (stereo not given), the growth was 22.2%. As to `Cc1ccc(Cc2cnc(NC(=O)c3ccc4noc(-c5ccccc5)c4c3)s2)cc1`, the growth is 94.1%.

For `Cc1ccc2nc(NC(=O)CSc3nc(-c4ccccc4)c(C#N)c(=O)n3Cc3ccccc3)sc2c1`, the growth was 63.5%.

As to `CC1=C([Se]CC(OC(=O)[C@@H](CO)NC(=O)OC(C)(C)C)C(=O)NC(C)(C)C)C(=O)c2ccccc2C1=O` (stereo not given in full), the growth was -100% (active).
